Reference: PubChem BioAssay (NCATS)
A number with no mark means an inactive call.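 How the source made its calls: active means compounds whose dose series gives a full or clear partial fitted curve of increased nuclear translocation; inconclusive means weak partial curve or effect only at the top dose; inactive means no dose-dependent translocation response.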

Molecular target: Glucocorticoid receptor (Homo sapiens) (UniProt P04150)
Assay: GR-GFP Redistribution (AID 450)
Settings: U2OS GR-GFP nuclear translocation, laser cytometry, 2 h; series mostly up to 20.6 µM
Potency means the concentration at half of the fitted maximal effect.

Glucocorticoid receptor (Homo sapiens), sequence (P04150 whole entry, looked up): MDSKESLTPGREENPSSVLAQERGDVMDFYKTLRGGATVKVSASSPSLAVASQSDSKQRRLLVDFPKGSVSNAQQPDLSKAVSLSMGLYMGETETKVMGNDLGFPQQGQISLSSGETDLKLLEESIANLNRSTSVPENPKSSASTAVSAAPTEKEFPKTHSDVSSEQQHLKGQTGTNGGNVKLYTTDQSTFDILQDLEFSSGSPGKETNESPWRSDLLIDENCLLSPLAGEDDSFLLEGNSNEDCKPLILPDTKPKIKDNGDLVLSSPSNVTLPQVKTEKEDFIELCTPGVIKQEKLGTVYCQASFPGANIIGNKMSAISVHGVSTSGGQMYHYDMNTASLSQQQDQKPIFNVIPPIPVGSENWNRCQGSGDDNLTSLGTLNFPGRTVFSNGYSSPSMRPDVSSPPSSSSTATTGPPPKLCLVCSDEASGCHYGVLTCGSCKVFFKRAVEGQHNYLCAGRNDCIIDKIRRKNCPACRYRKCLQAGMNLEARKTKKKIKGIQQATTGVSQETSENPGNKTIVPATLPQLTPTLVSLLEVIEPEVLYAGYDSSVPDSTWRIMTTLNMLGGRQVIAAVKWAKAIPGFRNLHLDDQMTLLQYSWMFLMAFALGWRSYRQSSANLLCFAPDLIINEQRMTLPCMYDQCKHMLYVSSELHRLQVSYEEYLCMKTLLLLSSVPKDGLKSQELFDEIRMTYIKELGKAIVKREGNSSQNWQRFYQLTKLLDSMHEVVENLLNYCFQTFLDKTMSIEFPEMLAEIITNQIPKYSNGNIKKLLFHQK

Row | SMILES | Potency [µM]
1 | O=C(O)CN(c1ccccc1)C1SC(=O)NC1=O (stereo not given) | > 20.6
2 | Cc1[nH]c2ccc(F)cc2c(=O)c1SC(F)(F)C(F)C(F)(F)F (stereo not given) | > 20.6
3 | CCC1(C)Cc2c(sc3nc4n(c(=O)c23)CCS4)CO1 (stereo not given) | > 20.6
4 | CN(C)c1ccc(O)c2c1CC1CC3[C@@H](N(C)C)C(=O)C(C(N)=O)=C(O)[C@]3(O)C(=O)C1=C2O (stereo not given in full) | > 20.6
5 | COc1ccccc1-n1c(=O)c2c3c(sc2n2c(SC(C)C)nnc12)CCC3 | > 20.6
6 | O=S(=O)(c1cccc2nsnc12)N1CCN(C/C=C/c2ccccc2)CC1 | > 20.6
7 | Cc1ccc(-c2nn(C)c(=O)c3ccccc23)cc1CN1CCOCC1 | > 20.6
8 | CCCCCOC(=O)Cc1c(C)nc(-c2ccccc2)[nH]c1=O | > 20.6
9 | C=CCOC(=O)C1=C(C)OC(N)=C(C#N)C1c1ccoc1 (stereo not given) | > 20.6
10 | CCOC(=O)c1c(C)oc2ccc(OCC(=O)C(C)(C)C)cc12 | > 20.6
11 | CCOc1ccc(-n2c(SCc3ccc(C#N)cc3)nnc2-c2cccnc2)cc1 | > 20.6
12 | Cc1cc(=O)oc2cc(OCCSCCN3CCOCC3)ccc12 | > 20.6
13 | CCOC(=O)N1CCN(C2OC(=O)c3ccccc32)CC1 (stereo not given) | > 20.6
14 | CCc1cccc(CC)c1N(COC)C(=O)Cn1nnc2ccccc21 | > 20.6
15 | CCCOc1ccc(C2NC(=O)NC2=O)cc1 (stereo not given) | > 20.6
